Several values for one entry are separate records, joined by “and”; a condition that tells them apart may be missing. Equal values may be shown once. Records with an inconclusive call do not appear. Activity calls are given as the source filed them. Unless noted, calls follow the shape of the dose curve; as a rule, active = well fitted curve in the direction sought with a large enough effect; inconclusive = small, poorly fitted or top-dose-only effect, or another doubt; inactive = no such curve, though single readings can be large; an effect the other way counts as inactive or inconclusive.

The target of test [1] is Alpha-galactosidase A (Homo sapiens) (UniProt P06280). In words: Counterscreen for Glucocerebrosidase Inhibitors: qHTS Assay for Human alpha-Galactosidase at pH 4.5 (AID 992). Also: 0% is about no effect. An outline of the steps: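 Read-out is 4-methylumbelliferone fluorescence (365 nm excitation, 440 nm emission) after a pH 10 NaOH/glycine stop. Reactions held 2 nM enzyme and 80 uM substrate at pH 4.5 for 20 min at room temperature.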
Chain of Alpha-galactosidase A (Homo sapiens) (P06280 whole entry, looked up): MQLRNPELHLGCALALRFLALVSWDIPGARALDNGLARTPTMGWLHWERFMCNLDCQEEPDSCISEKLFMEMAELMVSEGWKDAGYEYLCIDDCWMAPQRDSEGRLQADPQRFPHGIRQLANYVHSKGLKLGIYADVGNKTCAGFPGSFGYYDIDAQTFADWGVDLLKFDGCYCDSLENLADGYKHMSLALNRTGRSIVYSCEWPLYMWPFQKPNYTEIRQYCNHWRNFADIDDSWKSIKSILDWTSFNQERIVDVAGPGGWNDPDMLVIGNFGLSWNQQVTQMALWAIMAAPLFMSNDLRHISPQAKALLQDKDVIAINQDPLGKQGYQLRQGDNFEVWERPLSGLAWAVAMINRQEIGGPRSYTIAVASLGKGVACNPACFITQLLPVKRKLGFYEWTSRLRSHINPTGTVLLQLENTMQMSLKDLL
(A counterscreen serves to expose hits that act by an unwanted route or on another target.)

A short description of test [2]: qHTS Assay for Lipid Storage Modulators (AID 1519; calls by dose curve; as to activity change, negative = inhibition: % is scaled to controls: 0 for no effect and ±100 for the full control effect). The conditions noted are these: Drosophila S3 cells, BODIPY lipid droplet/cell ratio, laser cytometry, cells loaded with oleic acid. Put shortly: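 Cells seeded at 5,000 per well were treated with compounds over a concentration series and loaded with oleic acid (400 uM, as added). Lipid droplet fluorescence (488 nm excitation, 500-530 nm channel) was read by laser-scanning cytometry and normalized to 20 uM Triacsin C.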
For orientation: Quantitative high-throughput screening tests each substance at several concentrations.

In test [3] the target is DNA repair nuclease/redox regulator APEX1 (Homo sapiens) (UniProt P27695). In words: qHTS Validation Assay for Inhibitors of the Human Apurinic/apyrimidinic Endonuclease 1 (APE1) (AID 1705; also: potency is read from the fitted curve at half-maximal effect;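 as to activity change, negative = inhibition: TAMRA fluorescence gain over two minutes as APE1 cuts a quenched THF abasic duplex; % is scaled to controls: 0 for no effect and ±100 for the full control effect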). Put shortly: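 Human APE1 was preincubated with compound for 15 min at room temperature, then 50 nM (final) THF-abasic double-stranded DNA substrate bearing 5'-TAMRA and 3'-BHQ-2 was added. Incision-driven fluorescence rise (ex 525/em 598 nm) was read kinetically.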
Chain of DNA repair nuclease/redox regulator APEX1 (Homo sapiens) (P27695 whole entry, looked up): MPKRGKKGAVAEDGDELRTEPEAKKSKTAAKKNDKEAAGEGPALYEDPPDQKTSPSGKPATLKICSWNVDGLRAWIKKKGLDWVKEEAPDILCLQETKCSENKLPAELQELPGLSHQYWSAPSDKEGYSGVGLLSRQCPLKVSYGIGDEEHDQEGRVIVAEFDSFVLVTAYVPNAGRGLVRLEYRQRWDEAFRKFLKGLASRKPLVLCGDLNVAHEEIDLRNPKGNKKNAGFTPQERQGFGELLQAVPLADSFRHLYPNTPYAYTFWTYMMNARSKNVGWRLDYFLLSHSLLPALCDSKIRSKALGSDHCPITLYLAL

A short description of test [4]: Counterscreen for APE1 Inhibitors: Fluorescent Dye Displacement Validation Assay (AID 1707).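 Also: plate controls were ThO with dsDNA and no compound for no effect and ThO without dsDNA for full effect.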 Put shortly:
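ThO 250 nM + dsDNA 50 nM (THF abasic site, 5'-TAMRA), Tris-HCl pH7.5/50mM NaCl/2 mM MgCl2/0.01% Tween-20; compounds pin-transferred; ex 480/em 540 nm endpoint. Neutral = no compound; no-DNA ThO wells = negative control.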

Test [5] deals with Endonuclease 4 (Escherichia coli (strain K12)) (UniProt P0A6C1). In words: Counterscreen for APE1 Inhibitors: qHTS Validation Assay for Inhibitors of Endonuclease IV (AID 1708). Also: % is scaled to controls: 0 for no effect and ±100 for the full control effect. An outline of the steps:
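qHTS concentration-response format; LOPAC1280 tested under APE1-screen conditions. 2 nM enzyme, 15 min compound preincubation at RT, then 50 nM TAMRA/BHQ-2 abasic substrate; kinetic fluorescence read, three reads at 60 s intervals.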

Test [6] can be described thus: Validation of Assay for Modulators of Lamin A Splicing (AID 1459; active = well fitted curve in the direction sought with a large enough effect in the signal ratio; the % refers to the signal ratio;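 also: cells exposed to compound for two days before reading; 0% is about no effect; ratio rise marks activators and ratio drop marks inhibitors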). Put shortly: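 S3 HeLa cells stably expressing a lamin A-EGFP splicing minigene and DsRed2 were seeded at 600 cells/well in Opti-MEM with 2% FBS, pin-dosed, and incubated 48 hrs at 37 °C, 5% CO2. Laser-scanning cytometry (488 nm) gave GFP/RFP total intensity ratio.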
Test [7] addresses alpha-glucosidase (Oryza sativa, rice) (UniProt Q653V4). The experiment in a line: Counterscreen for Glucocerebrosidase Inhibitors: qHTS Assay for Rice alpha-Glucosidase at pH 5.0 (AID 997).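 Also: 0% = full activity with enzyme and -100% = basal without enzyme.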 Put shortly:
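Rice alpha-glucosidase (4 nM final) with 400 uM 4-methylumbelliferyl-alpha-D-glucopyranoside in citrate buffer pH 5.0, 20 min at room temperature, stopped at pH 10; fluorescence 365/440 nm, compounds 0.7 nM–77 uM, AC50 from Hill fits.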

Where [8] appears, read: measured here: cell count channel max response.
[9] abbreviates: measured here: lipid channel max response.

Consider `Cc1cc(C(C)(C)C)c(O)c(C)c1CC1=NCCN1`, for which the call in test [1] was inactive. The activity change, negative = inhibition in test [2] (at 25.7 µM (top of the series)) was -3.48% (inactive); in test [2] (at 57.5 µM (top of the series)), -2.77% (inactive) and 10.3% (inactive). Also, the max response was -11.5% and -13.2% and 34.1% in test [2] (setting [8]); -16% and -15.4% and 53.3% in test [2] (setting [9]). Besides, the Potency entry in test [3], in test [4] and in test [5] was “inactive” in each case.

For the compound `COc1ccccc1OCC(O)CN1CCN(CC(=O)Nc2c(C)cccc2C)CC1` (stereo not given), in test [6], the compound was classed as inactive. In test [2] (at 57.5 µM (top of the series)), the activity change, negative = inhibition was 13.2% (inactive). The figures for the max response in test [2] (setting [8]) and in test [2] (setting [9]) were 8.98% and 24.1%, respectively. In addition, the Potency result in test [4] and in test [5] was “inactive” each time.

Consider `COc1ccc(C2CNC(=O)C2)cc1OC1CCCC1` (stereo not given), for which the compound was classed as inactive in test [1] and in test [6]. Also, the Potency result in test [4] and in test [5] was “inactive” in each case.

On to `CC(C(=O)O)c1cccc(C(=O)c2ccccc2)c1` (stereo not given), for which, in test [6], the result was inactive. Moreover, the Potency result in test [4] and in test [5] was “inactive” each time.

Turning to `CCCNCC(O)COc1ccccc1C(=O)CCc1ccccc1` (stereo not given), the activity change, negative = inhibition in test [2] (at 57.5 µM (top of the series)) is 6.61% (inactive) and -1.46% (inactive). The max response in test [2] (setting [8]) was 8.1% and 22.1%; in test [2] (setting [9]), 14% and 22.1%.

As for `COc1cc2nc(N(C)CCCNC(=O)C3CCCO3)nc(N)c2cc1OC` (stereo not given), the activity change, negative = inhibition in test [2] (at 57.5 µM (top of the series)) was 3.93% (inactive). The values for the max response in test [2] (setting [8]) and in test [2] (setting [9]) were 5.38% and 20.8%, respectively.

As to `CN(C)CCCN1c2ccccc2CCc2ccc(Cl)cc21`, the result in test [1] was inactive. Besides, the activity change, negative = inhibition in test [2] (at 25.7 µM (top of the series)) was -2.54% (inactive); in test [2] (at 57.5 µM (top of the series)), 1.94% (inactive). In addition, the max response was -4.06% and 0.0678% in test [2] (setting [8]); -5.65% and 2.74% in test [2] (setting [9]). For the same compound, the Potency result in test [3], in test [4] and in test [5] was “inactive” each time.

Take `CN(Cc1cnc2nc(N)nc(N)c2n1)c1ccc(C(=O)N[C@@H](CCC(=O)O)C(=O)O)cc1`: the outcome in test [1] and in test [7] was inactive. Besides, the activity change, negative = inhibition in test [2] (at 57.5 µM (top of the series)) is 0.2% (inactive). In addition, the max response in test [2] (setting [8]) is -11.7%; in test [2] (setting [9]) it was -9.12%. Besides, the Potency in test [3] was 20 µM (active). Also, the Potency result in test [5] is “inactive”.

Take `CN1CCC(=C2c3ccccc3CC(=O)c3sccc32)CC1`: the compound was classed as inactive in test [1] and in test [7]. In addition, the activity change, negative = inhibition in test [2] (at 25.7 µM (top of the series)) was -3.11% (inactive); in test [2] (at 57.5 µM (top of the series)) it was 1.94% (inactive). For the same compound, the max response in test [2] (setting [8]) was 0.637% and -29.8%; in test [2] (setting [9]) it was -3.73% and -28.3%. In addition, the Potency result in test [4] and in test [5] was “inactive” each time.

Take `COc1ccccc1N1CCN(CC(O)COc2cccc3ccccc23)CC1` (stereo not given): in test [2] (at 57.5 µM (top of the series)), the activity change, negative = inhibition is 0.0402% (inactive). Further, the max response was -17.8% in test [2] (setting [8]) and -14.9% in test [2] (setting [9]). For the same compound, in test [3], the Potency entry is “inactive”.

As for `CCCCc1oc2ccccc2c1C(=O)c1cc(I)c(OCCN(CC)CC)c(I)c1`, the compound was called inactive in test [1]. The activity change, negative = inhibition in test [2] (at 57.5 µM (top of the series)) was -1.96% (inactive). Besides, the max response in test [2] (setting [8]) was found to be 0.489%; in test [2] (setting [9]), 1.02%. Also, the Potency entry in test [3] and in test [4] was “inactive” in each case.

The values are drawn from PubChem BioAssay (NCATS).
